# Source: the supplement of paper PMC8728848
# This is one part of a sample in which the strongest signals are shown more often than they occur.
# B1: Epa19 (Candida glabrata) (protein)
# chain: MGSSHHHHHHSSGLVPRGSHMASSKDPTRFPIGCSPQVLKTQPGLAVKLYSYGHPVPGCSYITYQYPDFPRSGYKKERKLADITGVNGKIDIDLKPNDPCRVLTGHLPSNYNYPDTLTYTNFTMILYGYFQPKVTGYHTFNLEADDLLFMNLGAGNAFDCCKAESTLDNFGNYQSYSLWGSDYAKANITVFLVSGVYYPIRLFYVNRDNNAVIDFSFTTEFDKEKVHDFTSYFFSASDGEQCPGSV
# Experiments:
# Assay in all cases: glycan array binding signal (z-score within array); higher = stronger binding
# Settings in all cases: glycan notation: IUPAC condensed, linker removed
# [1] = target: GalNAc(b1-3)Gal(a1-4)Gal(b1-4)GlcNAc
# How it was run: (§1)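 Negative Z-scores can be read as non-binding. The Z-score is calculated within each array and then averaged across arrays of one protein sequence at different concentrations or buffers and across linkers. Arrays, 3228 in all, were curated from the Consortium for Functional Glycomics database and kept only where the protein sequence was available.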
# [2] = target: GalNAc(b1-3)Gal(a1-6)Gal(b1-4)Glc
# How it was run: as §1
# [3] = target: Glc(a1-4)Glc(a1-4)Glc(a1-4)Glc
# How it was run: as §1
# [4] = target: GlcNAc(a1-4)Gal(b1-4)GlcNAc(b1-3)Gal(b1-4)GlcNAc(b1-3)Gal(b1-4)GlcNAc
# How it was run: as §1
# GlcNAc(b1-3)Gal = target: GlcNAc(b1-3)Gal
# How it was run: as §1
# GlcNAc(b1-3)Gal(b1-4)Glc = target: GlcNAc(b1-3)Gal(b1-4)Glc
# How it was run: as §1
# [5] = target: GlcNAc(b1-3)Gal(b1-4)GlcNAc
# How it was run: as §1
# [6] = target: GlcNAc(b1-3)Gal(b1-4)GlcNAc(b1-3)Gal(b1-4)GlcNAc(b1-2)[GlcNAc(b1-3)Gal(b1-4)GlcNAc(b1-3)Gal(b1-4)GlcNAc(b1-6)]Man(a1-6)[GlcNAc(b1-3)Gal(b1-4)GlcNAc(b1-3)Gal(b1-4)GlcNAc(b1-2)Man(a1-3)]Man(b1-4)GlcNAc(b1-4)[Fuc(a1-6)]GlcNAc
# How it was run: as §1
# [7] = target: GlcNAc(b1-3)Gal(b1-4)GlcNAc(b1-3)Gal(b1-4)GlcNAc(b1-3)Gal(b1-4)GlcNAc(b1-2)[GlcNAc(b1-3)Gal(b1-4)GlcNAc(b1-3)Gal(b1-4)GlcNAc(b1-3)Gal(b1-4)GlcNAc(b1-6)]Man(a1-6)[GlcNAc(b1-3)Gal(b1-4)GlcNAc(b1-3)Gal(b1-4)GlcNAc(b1-3)Gal(b1-4)GlcNAc(b1-2)Man(a1-3)]Man(b1-4)GlcNAc(b1-4)[Fuc(a1-6)]GlcNAc
# How it was run: as §1
# [8] = target: GlcNAc(b1-3)Gal(b1-4)GlcNAc(b1-3)Gal(b1-4)GlcNAc(b1-3)Gal(b1-4)GlcNAc(b1-3)Gal(b1-4)GlcNAc(b1-2)[GlcNAc(b1-3)Gal(b1-4)GlcNAc(b1-3)Gal(b1-4)GlcNAc(b1-3)Gal(b1-4)GlcNAc(b1-3)Gal(b1-4)GlcNAc(b1-6)]Man(a1-6)[GlcNAc(b1-3)Gal(b1-4)GlcNAc(b1-3)Gal(b1-4)GlcNAc(b1-3)Gal(b1-4)GlcNAc(b1-3)Gal(b1-4)GlcNAc(b1-2)Man(a1-3)]Man(b1-4)GlcNAc(b1-4)[Fuc(a1-6)]GlcNAc
# How it was run: as §1
# [9] = target: GlcNAc(b1-4)GlcNAc(b1-4)GlcNAc
# How it was run: as §1
# [10] = target: GlcNAc(b1-6)Gal(b1-4)GlcNAc
# How it was run: as §1
# Kdn(a2-6)Gal(b1-4)GlcNAc = target: Kdn(a2-6)Gal(b1-4)GlcNAc
# How it was run: as §1
# [11] = target: Man(a1-2)Man(a1-6)[Man(a1-3)]Man(a1-6)[Man(a1-2)Man(a1-2)Man(a1-3)]Man(b1-4)GlcNAc(b1-4)GlcNAc
# How it was run: as §1
# Man(a1-6)Man = target: Man(a1-6)Man
# How it was run: as §1
# [12] = target: Neu5Ac(a2-3)Gal(b1-3)GlcNAc(b1-2)Man
# How it was run: as §1
# [13] = target: Neu5Ac(a2-3)Gal(b1-3)[GlcNAc(b1-6)]GalNAc
# How it was run: as §1
# [14] = target: Neu5Ac(a2-3)Gal(b1-3)[Neu5Ac(a2-6)]GlcNAc(b1-3)[Fuc(a1-3)[Gal(b1-4)]GlcNAc(b1-6)]Gal(b1-4)Glc
# How it was run: as §1
# [15] = target: Neu5Ac(a2-3)Gal(b1-3)]Neu5Ac(a2-3)Gal(b1-4)]GlcNAc
# How it was run: as §1
# [16] = target: Neu5Ac(a2-3)Gal(b1-4)GlcNAc(b1-3)Gal(b1-4)GlcNAc(b1-3)Gal(b1-4)GlcNAc
# How it was run: as §1
# [17] = target: Neu5Ac(a2-3)Gal(b1-4)GlcNAc(b1-3)Gal(b1-4)[Fuc(a1-3)]GlcNAc
# How it was run: as §1
# [18] = target: Neu5Ac(a2-3)Gal(b1-4)[Fuc(a1-3)]GlcNAc(b1-3)GalNAc
# How it was run: as §1
# [19] = target: Neu5Ac(a2-3)[GalNAc(b1-4)]Gal(b1-4)Glc
# How it was run: as §1
# Neu5Ac(a2-6)Gal(b1-4)Glc = target: Neu5Ac(a2-6)Gal(b1-4)Glc
# How it was run: as §1
# [20] = target: Neu5Ac(a2-6)Gal(b1-4)GlcNAc
# How it was run: as §1
# [21] = target: Neu5Ac(a2-6)Gal(b1-4)GlcNAc(b1-3)Gal(b1-4)GlcNAc
# How it was run: as §1
# [22] = target: Neu5Ac(a2-6)Gal(b1-4)GlcNAc(b1-3)Gal(b1-4)GlcNAc(b1-3)Gal(b1-4)GlcNAc(b1-2)Man(a1-3)[Neu5Ac(a2-6)Gal(b1-4)GlcNAc(b1-3)Gal(b1-4)GlcNAc(b1-3)Gal(b1-4)GlcNAc(b1-2)Man(a1-6)]GalNAc
# How it was run: as §1
# Neu5Ac(a2-6)GalNAc = target: Neu5Ac(a2-6)GalNAc
# How it was run: as §1
# [23] = target: Neu5Ac(a2-8)Neu5Ac(a2-8)Neu5Ac(a2-8)Neu5Ac(a2-3)[GalNAc(b1-4)]Gal(b1-4)Glc
# How it was run: as §1
# Neu5Ac(b2-6)GalNAc = target: Neu5Ac(b2-6)GalNAc
# How it was run: as §1
# [24] = target: Neu5Gc(a2-3)Gal(b1-4)GlcNAc(b1-3)Gal(b1-4)GlcNAc(b1-2)Man(a1-3)[Neu5Gc(a2-3)Gal(b1-4)GlcNAc(b1-3)Gal(b1-4)GlcNAc(b1-2)Man(a1-6)]Man(b1-4)GlcNAc(b1-4)GlcNAc
# How it was run: as §1
# [25] = target: Neu5Gc(a2-8)Neu5Gc(a2-3)Gal(b1-4)GlcNAc
# How it was run: as §1
binder,measurement,setting,value
B1,glycan array binding signal (z-score),[1],-0.192
same,glycan array binding signal (z-score),[2],-0.525
same,glycan array binding signal (z-score),[3],0.084
same,glycan array binding signal (z-score),[4],-0.551
same,glycan array binding signal (z-score),GlcNAc(b1-3)Gal,-1.24
same,glycan array binding signal (z-score),GlcNAc(b1-3)Gal(b1-4)Glc,-0.077
same,glycan array binding signal (z-score),[5],-0.29
same,glycan array binding signal (z-score),[6],3.06
same,glycan array binding signal (z-score),[7],2.24
same,glycan array binding signal (z-score),[8],2.39
same,glycan array binding signal (z-score),[9],-0.295
same,glycan array binding signal (z-score),[10],0.368
same,glycan array binding signal (z-score),Kdn(a2-6)Gal(b1-4)GlcNAc,-0.099
same,glycan array binding signal (z-score),[11],-0.373
same,glycan array binding signal (z-score),Man(a1-6)Man,0.479
same,glycan array binding signal (z-score),[12],-1.47
same,glycan array binding signal (z-score),[13],-0.681
same,glycan array binding signal (z-score),[14],-0.06
same,glycan array binding signal (z-score),[15],1.09
same,glycan array binding signal (z-score),[16],0.026
same,glycan array binding signal (z-score),[17],-0.678
same,glycan array binding signal (z-score),[18],3.04
same,glycan array binding signal (z-score),[19],0.603
same,glycan array binding signal (z-score),Neu5Ac(a2-6)Gal(b1-4)Glc,-0.768
same,glycan array binding signal (z-score),[20],-0.869
same,glycan array binding signal (z-score),[21],-1.3
same,glycan array binding signal (z-score),[22],3.53
same,glycan array binding signal (z-score),Neu5Ac(a2-6)GalNAc,-0.465
same,glycan array binding signal (z-score),[23],-0.059
same,glycan array binding signal (z-score),Neu5Ac(b2-6)GalNAc,-0.238
same,glycan array binding signal (z-score),[24],-0.264
same,glycan array binding signal (z-score),[25],-0.386
